# Results as given in PubChem BioAssay (NCI).
# The panel holds about 83,000 compounds, 20% with a hit somewhere; the sample as a whole holds those more often.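 The test compound was applied at a single concentration to cells in 96-well plates for 48 hours, and percent growth was recorded.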 A number with no mark means an inactive call. Activity calls are given as the source filed them. Rule for the calls: active = growth percent below 10; inactive = the rest.
# Legend:
# Assay in all cases: NCI-60 one-dose screen, 48 h (100 = growth as untreated, 0 = no growth, -100 = all killed)
# Details in all cases: 10 µM unless noted
# BT-549 breast = test system: BT-549 breast
# MDA-MB-435 melanoma = test system: MDA-MB-435 melanoma
# SW-620 colon = test system: SW-620 colon
# MCF7 breast = test system: MCF7 breast
# HCT-116 colon = test system: HCT-116 colon
# HCC-2998 colon = test system: HCC-2998 colon
# KM12 colon = test system: KM12 colon
SMILES,growth (BT-549 breast),growth (MDA-MB-435 melanoma),growth (SW-620 colon),growth (MCF7 breast),growth (HCT-116 colon),growth (HCC-2998 colon),growth (KM12 colon)
Cc1cccc(C)c1NC(=O)CN(CC(C)C)CC(O)COc1ccccc1 (configuration not stated),82.4%,102%,93.6%,83.3%,86.8%,95.8%,100%
C#CC[C@@H]1C[C@]2(C)[C@H]3CC[C@@H]4[C@H]5[C@H](C(=C)C)CC[C@]5(C(=O)O)CC[C@@]4(C)[C@]3(C)CC[C@H]2C(C)(C)[C@H]1O,29%,68.5%,33.1%,34.7%,9.2% (active),64.7%,24.8%
CC[C@]12C=CCN3CC[C@@]4(c5cc(NC(=O)CCC(=O)O[C@H]6CC[C@H]7[C@@H]8CC[C@H]9CC(=O)CC[C@]9(C)[C@H]8CC[C@]67C)c(OC)cc5N(C)[C@H]4[C@@](O)(C(=O)OC)[C@@H]1OC(C)=O)[C@@H]32,58.6%,76.5%,85.6%,48.2%,47.5%,97.5%,74.2%
O=C(O)c1cn(C2CC2)c2cc(N3CCN(Cc4nnc(Nc5ccccc5)o4)CC3)c(F)cc2c1=O,98.8%,97.6%,106%,97.7%,91.6%,103%,96.7%
COc1cc(C2CC(c3ccc(Nc4nc(NCCO)nc(NCCO)n4)cc3)=NN2c2cc(Cl)cc(Cl)c2)cc(OC)c1OC (configuration not stated),-27.2% (active),-15.9% (active),-4.18% (active),-60.9% (active),9.76% (active),24.4%,-25.6% (active)
CCOC(=O)NC(Cc1ccccc1)c1ccccc1 (configuration not stated),96.5%,114%,95.2%,101%,96%,104%,110%
CN1CCN(CC#CCOC(=O)CNC(=O)[C@]23CCC(C)(C)C[C@H]2C2=CC[C@@H]4[C@@]5(C)CC[C@H](O)C(C)(C)[C@@H]5CC[C@@]4(C)[C@]2(C)CC3)CC1,88.9%,101%,86.8%,72%,76.2%,106%,94.5%
COc1cc(N=Nc2cc(S(=O)(=O)O)cc3cc(S(=O)(=O)O)cc(O)c23)c(C)cc1N=Nc1c(S(=O)(=O)O)cc2cc(Nc3ccccc3)ccc2c1O,103%,109%,108%,103%,98.4%,105%,102%
NS(=O)(=O)c1ccc(C2C3=C(CCCC3=O)OC3=C2C(=O)c2ccccc2C3=O)cc1 (configuration not stated),-99.8% (active),-93% (active),-45.4% (active),-61.5% (active),-73.6% (active),-61.4% (active),-29.1% (active)
CC1CCN(CCCCCOc2ccc3oc4ccccc4c(=O)c3c2)CC1,80.3%,79.9%,81.7%,68.3%,52.7%,79.5%,69.9%
Oc1ccccc1-c1nc2c3ccccc3c3ccccc3c2o1,103%,99.3%,68.4%,62.4%,80.7%,103%,93.3%
COc1ccc(OCC(=O)OC(C)C)cc1,109%,101%,94.4%,93.8%,114%,103%,93.8%
COc1ccc2cc(/C=C3\N=C(c4cc(OC)c(OC)c(OC)c4)OC3=O)c(OC)nc2c1,104%,106%,100%,99.8%,97.9%,102%,98.9%
O=C(N/N=C/C[C@@H]1[C@@H](/C=C/[C@@H](O)COc2cccc(Cl)c2)[C@H](O)C[C@@H]1O)c1ccncc1,95.3%,99.8%,94.2%,99.1%,92.7%,104%,105%
O=C1Nc2ccccc2C12C=C(c1ccccc1)Nc1c2c(-c2ccccc2)nn1-c1ccccc1 (configuration not stated),70.1%,65.1%,75.6%,39%,48.6%,72.3%,56.1%
CC(C)CSc1nc(Nc2ccccc2)c(C#N)c(-c2ccc(F)cc2)n1,28%,77.4%,55.2%,69%,7.9% (active),69.1%,73.2%
CCOC(=O)c1c(C)nc2c(c1N)CC(=O)N2CCc1ccccc1,-17.1% (active),8.84% (active),-67.5% (active),11.8%,6.98% (active),64.4%,16.1%
Cc1ccc(C2=N[C@H]3CCC[C@@H]3N(c3ccccc3)C(C(Cl)Cl)=N2)cc1,106%,103%,107%,87%,97.7%,110%,100%

SMILES,growth (BT-549 breast),growth (MDA-MB-435 melanoma),growth (SW-620 colon),growth (MCF7 breast),growth (HCT-116 colon),growth (HCC-2998 colon),growth (KM12 colon)
O=C(CSC(=S)N1CCCCC1)Nc1ccccc1,101%,110%,102%,99.8%,92.4%,98.2%,95.8%
Cc1c(Cl)cccc1NC(=O)c1sc2nc3c(cc2c1N)CN(Cc1ccccc1)CC3,61.9%,-4.11% (active),16.8%,16.1%,39.3%,82.9%,30.8%
COc1ccc(-c2cc(-c3nnc(SCC(=O)Nc4ccc(/C(C)=N\O)cc4)n3-c3ccccc3)c3cc(OC)ccc3n2)cc1,63.7%,79.2%,82.1%,,,100%,61.1%
C#C[C@@]1(O)[C@@H](CO)O[C@@H](n2cnc3c(-c4ccccc4)ncnc32)[C@@H]1O,102%,100%,111%,82.1%,99.8%,,106%
O=C1Nc2ccc(Br)cc2/C1=N\N=C/c1cn(Cc2ccccc2)c2ccccc12,105%,105%,99%,83.2%,93.7%,,96.2%
CN(C)C(CNc1oc(-c2cccc3ccccc23)nc1C#N)c1ccco1 (configuration not stated),91.4%,97.4%,103%,87.8%,89.3%,,97.4%
CCCn1cc(/C=N\N=C2\C(=O)Nc3ccc(C)cc32)c2ccccc21,63.5%,-26.6% (active),36.7%,8.92% (active),39.9%,,59.9%
CCCCn1c(=O)c(/C=C/C(=O)/C=C/c2cc3ccccc3n(CCCC)c2=O)cc2ccccc21,-54.5% (active),-65.2% (active),-2.85% (active),-0.486% (active),-90.3% (active),,-75.8% (active)
CC(=O)O[C@@H]1C[C@]2(C)[C@H]3[C@H](O)C[C@@H]4C5=CC(C)(C)CC[C@]5(C)CC[C@@]4(C)[C@]3(C)CC[C@H]2C(C)(C)[C@H]1O,102%,99.8%,98.7%,,,107%,105%
O=c1c2ccccc2n(CC(O)CN2CCCC2)c2c(Br)cccc12 (configuration not stated),92.2%,86.8%,94.9%,92.9%,90.4%,,94%
O=C(NC[C@H](O)CN1CCc2ccccc2C1)c1cc(NC2COC2)ncn1,97.8%,95.1%,93.8%,80.2%,86.7%,,98.1%
c1ccc(-c2n(Cc3ccc4ccccc4n3)cc[n+]2Cc2ccc3ccccc3n2)cc1,28%,15.4%,37.5%,,,26.6%,15.8%
CNCc1cccc2c1OCCOCCOCCN(CCN1CCOCC1)S(=O)(=O)c1ccc(cc1)-c1cnc(N)c(n1)C(=O)N2,22.3%,47.3%,43.4%,37.8%,35.9%,,37.5%
C#C[C@@]1(O)[C@@H](CO)O[C@@H](n2cc(Cl)c3c(N)ncnc32)[C@@H]1O,-32.9% (active),-12.3% (active),2.67% (active),-40.6% (active),4.58% (active),,1.42% (active)
CSc1nc(-c2cccs2)c2c(N)[nH]nc2n1,96.4%,117%,119%,94.3%,92.2%,,48.8%
CC1(c2ccccc2Cl)NC(=O)NC1=O (configuration not stated),99%,105%,102%,96.9%,107%,,109%
O=C(CCc1nnc2sc(OCc3ccccc3)nn12)c1nc2ccc([N+](=O)[O-])cc2[nH]1,102%,106%,107%,,,101%,95.7%
CCOC(=O)c1c(C)nc2c(c1N)/C(=C/c1ccc[nH]1)C(=O)N2Cc1ccc(C(F)(F)F)cc1,58.4%,90.9%,66%,45.1%,28.4%,,81.6%
